According to PubChem BioAssay AID618 (Sanford-Burnham Center for Chemical Genomics, 2007):
The campaign covered roughly 87,000 compounds. About 540 (0.62%) were called active. The rule behind the calls is not given here. Many of the other results were omitted from the sample, so actives are more common in it than they were. Measured potencies and affinities stand elsewhere.

Test: MT1-MMP gene expression reporter suppression – cell-based, luciferase reporter, luminescence (AID 618);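 note: actives suppress MT1-MMP promoter-driven transcription so potencies describe inhibitors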
Conditions: MT1-MMP promoter luciferase reporter cells

outcome, active:
COc1cc(C(=O)N2CCN(c3cccc(C)c3C)CC2)cc(OC)c1OC
O=C(CCl)N(c1ccccc1)c1c[nH]c2ccccc12
Nc1ccc2c(c1)C(=O)C(=O)c1ccccc1-2
c1ccc2c(c1)CCN(c1nc3cc4c(cc3s1)OCCO4)C2
N=c1cc(C2(O)CCCCC2)n2c(nc3ccccc32)s1
CC[C@]1(O)CC2CN(CCc3c([nH]c4ccccc34)[C@@](C(=O)OC)(c3cc4c(cc3OC)N(C=O)[C@H]3[C@@](O)(C(=O)OC)[C@H](OC(C)=O)[C@]5(CC)C=CCN6CC[C@]43[C@@H]65)C2)C1 (stereo partly specified)
Cc1cc(/C=c2/sc3nc4ccccc4n3c2=O)c(C)n1-c1ccccn1
Cc1ccc(-c2nnc(Nc3ccccc3)o2)cc1
Oc1ccc(Nc2nc(-c3ccc4ccccc4c3)cs2)cc1
O=C(Nc1ccc(N2CCCC2)cc1)c1cccc(F)c1
Cc1cc(C(=O)CN2C(=O)c3ccccc3S2(=O)=O)c(C)n1-c1ccccc1
Cc1ccc(C(=O)/C=C/Nc2ccccn2)cc1
Oc1ccccc1-c1cc(-c2ccc3c(c2)OCCO3)n[nH]1

outcome, inactive:
Fc1cccc(-c2cc3nc4c(c(N5CCN(c6cnccn6)CC5)n3n2)CCCC4)c1
CCC(=O)Nc1ccc(NC(=O)c2cccc(OC)c2)nc1
COCCCN1C(=O)C(=O)/C(=C(/O)c2ccc(OC(C)C)cc2)C1c1cccnc1 (stereo unspecified)
Cc1ccc(-n2c(SCC(=O)NCc3ccco3)nnc2-c2cccnc2)c(C)c1
CC(C)(C)NC(=O)CC(c1ccccc1)c1ccccc1O (stereo unspecified)
COc1ccc(C(=O)C(CN2CCOCC2)c2ccccc2)cc1F (stereo unspecified)
O=S(=O)(/N=C(\c1ccccc1)N1CCOCC1)c1cccs1
Clc1ccc(-c2nnc3n2CCCCC3)cc1
O=C(NC1CCN(C(=O)N2c3ccccc3Sc3ccccc32)CC1)c1ccco1
CN(C)c1nc(SCc2ccccc2)nc(N2CCOCC2)n1
O=C(NCc1ccc2c(c1)OCO2)c1c[nH]c2ccc(S(=O)(=O)N3CCOCC3)cc2c1=O
O=C(CN1CCCCC1)N1c2ccccc2CCc2ccccc21
Cc1cc(NC(=O)CSc2nc3c(c(=O)n2CCc2ccccc2)SC(C)C3)no1 (stereo unspecified)
CCCN=Cc1c(CCC)[nH]n(-c2nc3ccccc3s2)c1=O
COc1ncnc2sc(-c3ccccc3)cc12
O=C(/C=C/Nc1ccccc1)c1ccccc1
O=C(Nc1nc(-c2ccccn2)cs1)C1COc2ccccc2O1 (stereo unspecified)
CCOc1ccc(C2C(C(=O)c3cccs3)=C(O)C(=O)N2CCCn2ccnc2)cc1 (stereo unspecified)
CCOC(=O)CSc1nnc(CNC(=O)c2ccc(OC)cc2OC)n1-c1ccc(OC)cc1
Cc1cccc(NC(=O)c2cc3n(n2)C(C(F)(F)F)CC(c2ccc4c(c2)OCO4)N3)c1 (stereo unspecified)
O=C(O)c1cccc(-c2nnn(Cc3ccccc3Cl)n2)c1
O=c1[nH]c(NCCO)nc2ncn(Cc3ccccc3)c12
COc1ccc(NC(=O)NC(C)(C(F)(F)F)C(F)(F)F)cc1
O=C(NCCCN=C1NS(=O)(=O)c2ccccc21)c1ccco1
CC(C)Oc1ccc(C2c3c(oc4ccccc4c3=O)C(=O)N2CCCN2CCOCC2)cc1 (stereo unspecified)
NC(=O)c1c(NC(=O)c2ccco2)sc2c1CCC2
Cc1cccc(-c2c3c(=O)n(C)c(=O)n(C)c3c3c(C)cc(C)nn23)c1
CC(C)c1ccc2oc(-c3cc(N)ccc3O)nc2c1
CS(=O)(=O)N(CC(=O)NCCSC1CCCCC1)c1ccc2c(c1)OCO2
CCCn1c(-c2ccc(OC)cc2)nc2c(=O)n(C)c(=O)[nH]c21
CC1=CC(C)(C)N(S(=O)(=O)c2ccc(F)cc2)c2ccccc21
CCCc1nc(SCc2ccccn2)c2c(=O)n(C)c(=O)n(C)c2n1
Cc1ccc(Cc2nc(-c3ccccn3)no2)cc1
CCc1ccc(-c2nn[nH]n2)cc1
Cc1ccc(C(=O)CC2(O)C(=O)N(Cc3ccc4c(c3)OCO4)c3ccccc32)cc1 (stereo unspecified)
CCOC(=O)c1ccc(NC(=O)CN2CCN(CCN=CC3=C(O)CC(C)(C)CC3=O)CC2)cc1
Cc1ccc(S(=O)(=O)NC(=O)Nc2c(C)n(C)n(-c3ccccc3)c2=O)cc1
Cc1ccc2cc3c(N)c(C(=O)N4CCOCC4)sc3nc2c1
COc1cccc(OCCSc2nnc3sc4ccccc4n23)c1
O=C(CN1CCN(C(=O)c2ccco2)CC1)Nc1c2c(nc3c1CCC3)CCCC2
CCOC(=O)CNC(=O)c1cn(CC(C)C)c(=O)c2cc(OC)c(OC)cc12
c1ccc(C2=Nc3ccccc3OC2)cc1
CCCCCn1c(N)c(-c2nc3ccccc3s2)c2c([N+](=O)[O-])nn(C)c(=O)c21
Cc1noc(C)c1CSc1nnc2n(-c3ccccc3)c(=O)c3ccccc3n12
CC(=O)N=c1sc2ccccc2n1C
Cc1ccc(NC(=O)NC(=O)N(c2ccccc2)S(C)(=O)=O)cc1
COC(=O)CSc1nnc(Cc2ccccc2)n1-c1ccc(C)cc1
COc1ccc(CC(=O)N2CCC(Nc3nc4ccccc4n3Cc3ccc(F)cc3)CC2)cc1
O=C(CSc1nnc(Cc2ccccc2)o1)NC1CCCCC1
CC(C)Oc1ccccc1C1CC(=O)Nc2cc3c(cc21)OCCO3 (stereo unspecified)
O=c1[nH]c(Nc2nc3ccccc3o2)nc2c1CCCC2
O=C1C/C(=C/NCc2ccccc2)C(=O)N1
COC(=O)c1ccc(OC)c(CSc2nnc(-c3ccc(C(C)(C)C)cc3)o2)c1
O=C(CSCCO)Nc1ccc(C2CCCCC2)cc1
COC(=O)c1noc(-c2ccc(C)cc2)n1
C/C(=C\C(=O)c1ccc(C)cc1)Nc1cccc(O)c1
COc1cccc(-c2cc(C(=O)Nn3cnnc3)c3ccccc3n2)c1
COc1ccc(N/C=C(\C#N)c2ccc(OCCCF)cc2)cc1
